According to PubChem BioAssay (NCI):
Compounds without any hit were thinned out: in the full panel of roughly 83,000, 20% have a hit.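 48-hour exposure, single concentration, 96-well plates; percent growth endpoint where 0 means no net growth. Active: below 10.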 Calls of active or inactive are those of the source.

Legend:
Assay in all cases: NCI-60 one-dose screen, 48 h (100 = growth as untreated, 0 = no growth, -100 = all killed)
Conditions in all cases: 10 µM unless noted
[1] = system: DU-145 prostate
[2] = system: K-562 leukemia
[3] = system: MALME-3M melanoma
[4] = system: MDA-MB-231 breast
[5] = system: RXF 393 renal
[6] = system: SF-268 CNS
[7] = system: SF-295 CNS
[8] = system: SF-539 CNS
[9] = system: UACC-257 melanoma
[10] = system: M14 melanoma
[11] = system: HCT-15 colon
[12] = system: HT29 colon
[13] = system: SNB-75 CNS
[14] = system: SNB-19 CNS
[15] = system: U251 CNS
[16] = system: PC-3 prostate
[17] = system: SK-MEL-5 melanoma
[18] = system: UACC-62 melanoma
[19] = system: SK-MEL-28 melanoma

Measured: growth

COc1cc2c(c(OC)c1OC)C(=O)CC(c1cccc(NC(=O)[C@@H](N)CC(C)C)c1)O2 (some centres undefined)
inactive: [1] 100% | [2] 80.6% | [3] 95.5% | [4] 99.9% | [5] 101% | [6] 95.1% | [7] 101% | [8] 97.3% | [9] 94.1% | [10] 116% | [11] 95.3% | [12] 108% | [13] 97.8% | [14] 91.2% | [15] 95.3% | [16] 97.2% | [17] 96.7% | [18] 96.8% | [19] 115%

COc1cc(-c2nc3cc(Cl)c(Cl)cc3[nH]2)ccc1OCc1nnc(-c2cccs2)o1
inactive: [1] 34.7% | [2] 54% | [3] 18.1% | [4] 17.9% | [6] 68.5% | [7] 31.9% | [8] 104% | [9] 61.2% | [10] 41.8% | [11] 25.8% | [12] 58.2% | [13] 114% | [14] 65.8% | [15] 71.1% | [16] 50% | [17] 44.6% | [18] 21.3% | [19] 31.4%
active: [5] -2.12%

COc1cc(/C=C/C(=O)c2ccccc2)ccc1Oc1nc(Nc2ccc(F)cc2)nc(N(C)C)n1
active: [2] 6.43% | [4] -4.47% | [8] -8.58% | [11] -0.132% | [14] 3.33% | [15] 5.24%
inactive: [1] 53.7% | [3] 41.5% | [5] 39.4% | [6] 42.3% | [7] 26.5% | [9] 21.9% | [10] 38.7% | [12] 14.5% | [13] 39.9% | [16] 30.2% | [17] 18.9% | [18] 14.8% | [19] 18%

CCN1C(=O)N(CC)C2NNC(Sc3c(C(=O)O)c4ccccc4n(C4CCCC4)c3=O)=NC21 (centres undefined)
active: [1] 2.94% | [7] 8% | [8] -24.7% | [10] -7.72% | [12] 0.444% | [15] 8.79%
inactive: [2] 13.9% | [3] 72.4% | [4] 12.3% | [5] 50.2% | [6] 39.2% | [9] 58.7% | [11] 14.7% | [13] 20.9% | [14] 38.8% | [16] 36.3% | [17] 13.8% | [18] 47.4% | [19] 54.8%

O=C(COc1ccc(NC(=O)Nc2ccc(Cl)c(Cl)c2)cc1)N=Nc1c(O)[nH]c2ccc(Cl)cc12
active: [1] -31.3% | [2] 4.71% | [3] -76.6% | [4] -66.5% | [5] -53% | [6] -12.3% | [7] -61% | [8] -90.2% | [9] -72.2% | [10] -71.2% | [12] -30.1% | [13] -37.6% | [14] -13.8% | [15] -84.5% | [16] -2.39% | [17] -83.8% | [18] -33.1% | [19] -81.4%
inactive: [11] 30.6%

COc1ccc(NC(=O)Cn2c(O)c(N=Nc3ccc(S(N)(=O)=O)cc3)c3ccccc32)cc1
inactive: [1] 82.4% | [2] 40.8% | [3] 29.8% | [5] 82.7% | [6] 69.1% | [7] 22.1% | [8] 23.4% | [9] 67% | [10] 27.4% | [11] 79% | [13] 59.7% | [14] 23% | [16] 14.4% | [17] 62.3% | [18] 20.7% | [19] 26.7%
active: [4] -22.1% | [12] -2.87% | [15] -32.5%

S=C(Nc1ccccc1)Nc1ccc(OCc2nc3ccccc3[nH]2)cc1
inactive: [1] 43.8% | [2] 15% | [3] 51.6% | [4] 37% | [5] 75.1% | [6] 24.1% | [7] 24.2% | [8] 30.7% | [9] 48.2% | [10] 36.9% | [11] 29.5% | [12] 25.4% | [13] 27.4% | [14] 39.8% | [15] 34.5% | [16] 42% | [17] 49.1% | [18] 33.6% | [19] 61.6%

COc1cc2oc(-c3cccc(NC(=O)[C@H](Cc4ccccc4)NC(=O)OC(C)(C)C)c3)cc(=O)c2c(OC)c1OC
inactive: [1] 35.7% | [2] 23% | [3] 35% | [4] 42.7% | [5] 31% | [6] 62% | [7] 36.8% | [8] 43.1% | [9] 75.5% | [10] 51.7% | [11] 17.4% | [12] 22.8% | [13] 97.6% | [14] 40% | [15] 36.6% | [16] 39.7% | [17] 17.9% | [18] 54.6% | [19] 49.9%

COc1cc2c(c(OC)c1OC)C(=O)CC(c1cccc(NC(=O)c3cc(NC(=O)[C@H](CO)NC(=O)OC(C)(C)C)ccc3Cl)c1)O2 (some centres undefined)
inactive: [1] 27.5% | [2] 12.7% | [3] 43.2% | [5] 46.8% | [6] 45.4% | [7] 37% | [8] 37% | [9] 26.9% | [10] 22.5% | [11] 35.4% | [12] 15.7% | [13] 54.8% | [14] 45% | [15] 25.4% | [16] 28.1% | [17] 14.3% | [18] 40.2% | [19] 21%
active: [4] 6.43%

COc1cc2c(c(OC)c1OC)C(=O)CC(c1cccc(NC(=O)c3cc(N)ccc3Cl)c1)O2 (centres undefined)
inactive: [1] 47.3% | [2] 15.6% | [3] 54% | [4] 42.7% | [5] 46% | [6] 60.4% | [7] 78.9% | [8] 56.6% | [9] 64.9% | [10] 56% | [11] 22.3% | [12] 79.9% | [13] 43.7% | [14] 77.4% | [15] 65.6% | [16] 47.3% | [17] 35.8% | [18] 61.7% | [19] 56.8%

Cc1ccc(C(=O)NN2C(=O)/C(=C/C=C/c3ccc([N+](=O)[O-])o3)SC2=S)cc1
active: [1] -100% | [2] 6.34% | [3] -98% | [4] -96.4% | [5] -90% | [6] -86.7% | [7] -87.6% | [8] -96.6% | [9] -81.5% | [10] -70.6% | [11] -66.1% | [12] -74.3% | [13] -85% | [14] -100% | [15] -98.9% | [16] -15.1% | [17] -100% | [18] -92.4% | [19] -94.3%

C/C(=N\N=C1/C(=O)Nc2ccc(Cl)cc21)c1ccc2c(c1)Nc1ccccc1S2
inactive: [2] 10% | [6] 35.7% | [9] 10.1% | [14] 18.7% | [18] 13.5%
active: [1] -56.3% | [3] -19.6% | [4] -2.47% | [5] -11.5% | [7] -27.4% | [8] 3.26% | [10] -20.8% | [11] 0.895% | [12] -31.1% | [13] 8.6% | [15] -32.1% | [16] -5.59% | [17] -15.6% | [19] -48.9%

CC(=O)Nc1cccc(-c2nc3cc(-c4ccc(O)cc4)ccc3n2C)c1
inactive: [1] 56.5% | [2] 35.4% | [4] 49.1% | [5] 81.3% | [6] 42.8% | [7] 26% | [8] 57.2% | [10] 24.5% | [11] 41.6% | [12] 62.6% | [13] 62.5% | [14] 51.2% | [15] 58.7% | [16] 47.9% | [18] 15.7% | [19] 27.3%
active: [3] -4.44% | [9] -3.29% | [17] -9.75%

COc1cc2c(c(OC)c1OC)C(=O)CC(c1cccc(NC(=O)c3cc([N+](=O)[O-])ccc3Cl)c1)O2 (centres undefined)
active: [1] 5.58% | [4] 6.08% | [5] -6.08% | [10] 0.0604% | [11] -0.987%
inactive: [2] 19.5% | [3] 51.9% | [6] 42.2% | [7] 49.8% | [8] 22.2% | [9] 39.9% | [12] 23.2% | [13] 12.9% | [14] 52.6% | [15] 30.7% | [16] 42.7% | [17] 23.3% | [18] 45.2% | [19] 34.1%

O=S(=O)(Nc1cccc(-n2cnc3cc(-c4ccc(O)cc4)ccc32)c1)C1CC1
inactive: [1] 27.5% | [3] 46.1% | [4] 42.4% | [6] 31.9% | [7] 11.9% | [9] 68.4% | [10] 29.7% | [11] 27.2% | [12] 16.7% | [14] 37.7% | [15] 17.6% | [16] 40% | [17] 12.6% | [18] 34.5% | [19] 43.6%
active: [2] 8.55% | [5] 4.76% | [8] -11.6% | [13] -22.3%

Cn1cc(-c2nc(N)nnc2-c2c[nH]c3ccc(Br)cc23)c2cccnc21
inactive: [1] 59.7% | [2] 24.5% | [3] 57% | [4] 63.1% | [5] 63.9% | [6] 66.7% | [7] 18.1% | [8] 20.1% | [9] 81.3% | [10] 33.9% | [11] 33.2% | [12] 23.1% | [13] 31.3% | [14] 52.7% | [15] 39.5% | [16] 59.9% | [17] 26.3% | [18] 53.9% | [19] 59.9%
